The text below walks through data of PubChem BioAssay.

The nature of experiment [1]: resazurin metabolic signal in HepG2 cells – cell-based, resazurin fluorescence, 24 h, PK04 Diversity Set, profiling panel (AID 1172). Also: test concentration not given here. The conditions noted are these: HepG2 viability, higher = more signal. A general note: Alamar Blue is a resazurin reagent that responds to reducing activity.
Experiment [2] is described as follows: budding yeast growth changes without added modifier – OD600, strain BY4716, 24 h, basal condition, primary screen (AID 1173). To be noted: S. cerevisiae BY4716 growth, OD600, 24 h; higher = more signal, called active from +8 up or from −8 down.
Experiment [3] can be described thus: viability profiling in MM1S myeloma cells – cell-based, resazurin fluorescence, basal, 24 h, PK04 Diversity Set, profiling panel (AID 1174).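 Also: MM1S multiple myeloma cell line; test concentration not given here.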 The conditions noted are these: higher = more signal, called active from +8 up or from −8 down.
Experiment [4] has as its target Dihydroorotate dehydrogenase (quinone), mitochondrial (Plasmodium falciparum (isolate 3D7)) (UniProt Q08210). The experiment is described as follows: inhibition of P. falciparum DHODH – biochemical, C-terminal His tag, absorbance 600 nm, primary screen (AID 1175).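 Also: recombinant parasite enzyme with a five histidine tag at its C terminus; test concentration not given here.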 To be noted: PfDHODH enzyme, DCIP absorbance 600 nm; higher = more signal, called active from +8 up or from −8 down.

A short description of experiment [5]: inhibition of PAO1 biofilm formation – strain PAO1, LB-PBS medium, absorbance 600 nm, primary screen (AID 1176). Also: test concentration not given here. The conditions noted are these: P. aeruginosa PAO1 growth/biofilm, A600, 12 h; higher = more signal.
Experiment [6] is described as follows: growth modulation of vineyard yeast isolate – strain RM11-1a, OD600, basal, 24 h, primary screen (AID 1177).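 Also: cultures grown under basal conditions with no added stressor; test concentration not given here.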 The conditions noted are these: S. cerevisiae RM11-1a growth, OD600, 24 h; higher = more signal, called active from +8 up or from −8 down.
Experiment [7] in a line: growth of efflux-deficient E. coli DRC39 – strain DRC39, OD650, 24 h, E. coli filamentation inducers, primary screen (AID 1178).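 Also: growth measured as culture turbidity by optical density at 650 nm; test concentration not given here.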 The conditions noted are these: E. coli DRC39 acrAB, higher = more signal, called active from +8 up or from −8 down.
Experiment [8] in a line: growth of efflux-deficient E. coli DRC39 – strain DRC39, OD650, 48 h, E. coli filamentation inducers, primary screen (AID 1179).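 Also: screen aims at cell division blockers that make cells filament.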 To be noted: E. coli DRC39 delta-acrAB growth, higher = more signal, called active from +8 up or from −8 down.
Experiment [9] is described as follows: viability profiling in RPMI8226 myeloma cells – cell-based, resazurin fluorescence, basal, 24 h, PK04 Diversity Set, profiling panel (AID 1180).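 Also: RPMI8826 multiple myeloma cell line at 5000 cells per well; test concentration not given here.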 To be noted: higher = more signal.
The target of experiment [10] is E3 ubiquitin-protein ligase XIAP (Homo sapiens) (UniProt P98170). Kind of experiment: small molecules binding XIAP protein – biophysical, small-molecule microarray, fluorescence 635 nm, primary screen (AID 1181).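 Also: score merges 667 nm emission and signal to noise over triplicate slides.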 The conditions noted are these: higher = more signal.

The structures appear in SMILES notation. Activity calls are given as the source filed them. Unless noted, no rule for the calls is given here.

Chain of E3 ubiquitin-protein ligase XIAP (Homo sapiens) (P98170 whole entry, looked up): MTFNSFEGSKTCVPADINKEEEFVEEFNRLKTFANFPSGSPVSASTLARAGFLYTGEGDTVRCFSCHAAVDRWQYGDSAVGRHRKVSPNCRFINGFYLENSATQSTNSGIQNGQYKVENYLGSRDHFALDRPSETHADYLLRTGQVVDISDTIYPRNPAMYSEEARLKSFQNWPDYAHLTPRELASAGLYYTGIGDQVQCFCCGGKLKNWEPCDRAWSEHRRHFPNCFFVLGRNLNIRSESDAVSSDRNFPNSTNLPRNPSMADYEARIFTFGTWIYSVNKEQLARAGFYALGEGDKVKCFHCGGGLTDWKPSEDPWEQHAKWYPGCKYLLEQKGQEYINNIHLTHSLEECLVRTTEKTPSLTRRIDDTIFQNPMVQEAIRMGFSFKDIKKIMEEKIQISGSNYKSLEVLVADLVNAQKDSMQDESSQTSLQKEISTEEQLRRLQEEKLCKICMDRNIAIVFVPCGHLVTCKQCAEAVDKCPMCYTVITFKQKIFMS
Chain of Dihydroorotate dehydrogenase (quinone), mitochondrial (Plasmodium falciparum (isolate 3D7)) (Q08210 whole entry, looked up): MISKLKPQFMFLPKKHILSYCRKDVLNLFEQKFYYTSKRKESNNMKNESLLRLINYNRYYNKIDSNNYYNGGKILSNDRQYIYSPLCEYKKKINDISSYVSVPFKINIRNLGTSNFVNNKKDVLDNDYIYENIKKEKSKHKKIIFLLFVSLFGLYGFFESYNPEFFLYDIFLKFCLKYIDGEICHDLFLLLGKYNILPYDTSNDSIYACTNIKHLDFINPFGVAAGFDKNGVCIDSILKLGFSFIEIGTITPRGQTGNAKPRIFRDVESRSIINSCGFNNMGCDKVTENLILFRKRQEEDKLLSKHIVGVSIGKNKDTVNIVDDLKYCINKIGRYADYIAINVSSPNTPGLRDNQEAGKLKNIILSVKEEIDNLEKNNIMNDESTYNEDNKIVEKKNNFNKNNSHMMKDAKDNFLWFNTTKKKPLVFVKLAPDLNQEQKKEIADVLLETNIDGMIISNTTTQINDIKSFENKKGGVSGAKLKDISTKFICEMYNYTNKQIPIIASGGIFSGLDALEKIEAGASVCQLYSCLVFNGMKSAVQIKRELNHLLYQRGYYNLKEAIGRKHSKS

As to `COC(=O)[C@@]1(Cc2ccc(F)cc2)[C@H]2c3cc(C(=O)N(C)C)n(Cc4nc5ccccc5[nH]4)c3C[C@H]2CN1C(=O)c1ccccc1`, the z-score was 0.455 in experiment [1]; 0.681 (inactive) in experiment [2]; -0.534 (inactive) in experiment [3]; 0.315 (inactive) in [5]; 0.22 (inactive) in [6]; -0.0051 (inactive) in experiment [7]. The z-score in experiment [8] was 0.12 (inactive); in experiment [9] it was -0.187. The composite z-score in [4] was 0.0187 (inactive); in [10], 0.338.
Regarding `CC(C)N1C(=O)[C@@]2(Cc3ccccc31)c1ccccc1C(=O)N(C1CCCCC1)[C@H]2c1ccc(CO)cc1`, the z-score in experiment [1] was 2.02; in experiment [2], -0.536 (inactive); in experiment [3], 0.843 (inactive); in experiment [5], -0.255 (inactive); in experiment [6], -0.719 (inactive); in experiment [7] it was 0.589 (inactive). In addition, the figures for the z-score in experiment [8] and in [9] were 0.443 (inactive) and 0.917, respectively. Moreover, the composite z-score in experiment [4] is -18.9 (active); in experiment [10] it was -0.209.
Turning to `COc1ccc([Si](C)(C)[C@H]2[C@H](CCO)O[C@@]3(C(=O)N(Cc4ccc(N5C(=O)COc6ccccc65)cc4)c4ccccc43)[C@@H]2C)cc1`, the z-score is -1.97 in [1]; 0.573 (inactive) in experiment [2]; -4.21 (inactive) in experiment [3]; 3.06 (inactive) in experiment [5]; 3.3 (inactive) in experiment [6]; 0.404 (inactive) in [7]. The z-score was -0.288 (inactive) in [8] and -5.05 in [9]. In addition, the values for the composite z-score in experiment [4] and in experiment [10] were -0.349 (inactive) and 0.144, respectively.
Turning to `COc1ccc(C(O)C2C=CC3C(=O)N(C)C(=O)C3N2N2CCCCC2)c2ccccc12` (stereo not given), the z-score was -1.2 in [1]; -1.78 (inactive) in experiment [2]; -1.64 (inactive) in [3]; 0.503 (inactive) in experiment [5]; 0.806 (inactive) in [6]; -0.413 (inactive) in [7]. Further, the z-score in experiment [8] is -0.68 (inactive); in experiment [9], -1.71. Further, the results for the composite z-score in experiment [4] and in experiment [10] were 0.238 (inactive) and -0.202, respectively.
On to `CCOC(=O)C[C@H]1[C@H](OC(=O)c2ccc(C(=O)c3ccccc3)cc2)[C@@H](NC(=O)c2ccc(-c3ccccc3)cc2)c2cc(OCCCO)ccc2N1C(=O)c1ccccc1`, for which the z-score in [1] was -0.587; in experiment [2], -0.0317 (inactive); in [3], -0.27 (inactive); in experiment [5], 0.0429 (inactive); in experiment [6] it was -0.469 (inactive); in [7] it was -0.486 (inactive). The z-score is -0.566 (inactive) in experiment [8] and -0.387 in [9]. For the same compound, the results for the composite z-score in experiment [4] and in experiment [10] were -0.972 (inactive) and 0.0153, respectively.
As to `COc1cc2c(cc1OC)CN(C(=O)[C@H]1[C@@H]3C(=O)O[C@@H](c4ccccc4)[C@@H](c4ccccc4)N3[C@@H](c3ccc(O)cc3)[C@]13C(=O)Nc1ccc(C#CCNC(N)=O)cc13)CC2`, the z-score is 0.543 in experiment [1]; 0.16 (inactive) in experiment [2]; 0.187 (inactive) in experiment [3]; 0.305 (inactive) in experiment [5]; 0.0092 (inactive) in [6]; 0.537 (inactive) in experiment [7]. Further, the z-score in experiment [8] was 0.0455 (inactive); in experiment [9] it was 0.592. The results for the composite z-score in [4] and in experiment [10] were -2.16 (inactive) and -0.202, respectively.
On to `O=C1OCC=C[C@H]2OC34C=CCN(CCN5CCOCC5)C(=O)[C@H]3N(CCCO)C(=O)[C@@H]4[C@@H]12` (stereo not given in full), for which the z-score in [1] was -0.31; in experiment [2] it was -0.187 (inactive); in experiment [3] it was -1.4 (inactive); in [5], -0.385 (inactive); in experiment [6] it was 0.451 (inactive); in [7], -0.514 (inactive). In addition, the z-score is -1.15 (inactive) in experiment [8] and -0.0279 in [9]. For the same compound, the composite z-score is -0.283 (inactive) in [4] and 0.0222 in experiment [10].
Take `CCCCc1cn(C[C@H](Cc2ccccc2)NC(=O)N[C@H](CO)CCc2oc(C(C)=O)c(C(=O)OC)c2C(=O)OC)nn1`: the z-score in experiment [1] was -0.013; in experiment [2] it was -2.38 (inactive); in experiment [3] it was 0.465 (inactive); in experiment [5] it was -0.44 (inactive); in experiment [6], -0.728 (inactive); in experiment [7], 0.916 (inactive). For the same compound, the figures for the z-score in experiment [8] and in [9] were 0.646 (inactive) and -0.185, respectively. Moreover, the composite z-score was -2.83 (inactive) in [4] and 0.276 in experiment [10].
In the case of `CC(C)c1ccc(NN2C(C(O)c3cc(C(F)(F)F)cc(C(F)(F)F)c3)C=CC3C(=O)N(c4ccccc4)C(=O)C32)cc1` (stereo not given), the z-score in experiment [1] was -2.42; in experiment [2] it was -1.33 (inactive); in experiment [3], -3.12 (inactive); in experiment [5], 1.18 (inactive); in experiment [6] it was 1.79 (inactive); in experiment [7], -0.447 (inactive). For the same compound, the z-score was -0.729 (inactive) in experiment [8] and -5.25 in experiment [9]. Besides, the composite z-score in [4] was 0.643 (inactive); in experiment [10], 0.0813.
For `C=CCC(OC(C)=O)[C@@H]1[C@@H](N(Cc2ccc(-c3cccc(C(F)(F)F)c3)o2)C(=O)Cc2ccc(F)cc2)c2cc(OCCCO)ccc2N1C(=O)Cc1ccc(OC)cc1` (stereo not given in full), the z-score in experiment [1] is 1.2; in [2], -0.546 (inactive); in [3], 1.51 (inactive); in experiment [5], 0.0186 (inactive); in [6], -0.905 (inactive); in experiment [7], 0.559 (inactive). Besides, the z-score was 0.671 (inactive) in experiment [8] and 1.06 in experiment [9]. The composite z-score in experiment [4] is -1.26 (inactive); in [10], 0.0181.
Consider `C=CCOC(=O)[C@H]1[C@@H]2C(=O)O[C@@H](c3ccccc3)[C@@H](c3ccccc3)N2[C@@H](c2ccc(OCCOC(=O)[C@H]3C[C@H]4C(=O)N[C@@H](CC(C)C)C(=O)N4[C@H]3c3ccc(O)cc3)cc2)[C@]12C(=O)Nc1ccc(I)cc12`, for which the z-score in experiment [1] is -0.598; in experiment [2] it was -0.838 (inactive); in experiment [3], -0.491 (inactive); in [5] it was 0.379 (inactive); in [6], 0.919 (inactive); in experiment [7], -0.267 (inactive). Further, the z-score in experiment [8] is 0.276 (inactive); in experiment [9], -0.385. Also, the composite z-score is -1.72 (inactive) in [4] and 0.109 in [10].
Consider `C=CCNC(=O)[C@@H]1[C@H]2C(=O)O[C@H](c3ccccc3)[C@H](c3ccccc3)N2[C@H](c2ccccc2OCCO)[C@@]12C(=O)N(C(=O)OCCOC)c1ccc(C#CCNC(N)=O)cc12`, for which the z-score in experiment [1] was -0.359; in [2] it was 0.808 (inactive); in [3], -0.0716 (inactive); in experiment [5], 1.1 (inactive); in experiment [6] it was 1.43 (inactive); in experiment [7] it was 0.404 (inactive). The z-score in experiment [8] was 0.703 (inactive); in experiment [9], 0.122. The composite z-score in [4] was 0.0199 (inactive); in experiment [10] it was 0.171.
